Data published in PubChem BioAssay (NCATS).
Results filed as inconclusive are left out. The source made the active and inactive calls. The call rests on the fitted dose curve; in most records, active means well fitted inhibition curve with a large enough effect; inconclusive means small, poorly fitted or top-dose-only effect; inactive means flat fitted curve, though single readings scatter.

Legend:
[1] = biological target: Glutathione peroxidase 1 (Homo sapiens) (UniProt P07203); experiment: Primary qHTS Assay for Inhibitors of Recombinant Selenoprotein Glutathione Peroxidase 1 (GPX1) (AID 1845191); further: nearly all actives have a fitted effect of over 65% in size; further: potency means the concentration at half of the fitted maximal effect; on activity, negative = inhibition: on the % scale 0 is the no-effect control and ±100 the full control effect
Method in brief: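 GR-coupled assay: compounds preincubated 30 min at room temperature with GPX1, then reaction started with CHP; final 10 nM GPX1, 1 mM GSH, 0.5 mM CHP, 0.5 mM NADPH, 100 nM GR, 0.01% BSA, pH 7.5 Tris buffer. NADPH fluorescence (340/450 nm) read at 0 and 15 min.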

[2] = biological target: Phospholipid hydroperoxide glutathione peroxidase GPX4 (Homo sapiens) (UniProt P36969); experiment: Primary qHTS Assay for Inhibitors of Recombinant Selenoprotein Glutathione Peroxidase 4 (GPX4) (AID 1845192); further: nearly all actives have a fitted effect of over 65% in size; on activity change, negative = inhibition: series mostly up to about 50 µM; on the % scale 0 is the no-effect control and ±100 the full control effect
Method in brief: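 GR-coupled assay: recombinant GPX4 preincubated 30 min with compound at room temperature; final 200 nM GPX4, 1 mM GSH, 0.5 mM cumene hydroperoxide, 0.5 mM NADPH, 100 nM GR, 0.01% BSA, pH 7.5 Tris. NADPH fluorescence (340/450 nm) read at 0 and 15 min.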

[3] = biological target: Luciferin 4-monooxygenase (Photinus pyralis) (UniProt P08659); experiment: Primary firefly luciferase (FLuc) qHTS assay for identification of artifact compounds. (AID 1845220); further: nearly all actives have a fitted effect of over 60% in size;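 on activity change, negative = inhibition: series mostly up to about 54 µM; plate controls were DMSO vehicle for no effect and no enzyme for full effect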
Method in brief: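 Enzymatic FLuc inhibition assay: compounds pre-exposed to luciferin/ATP (10 uM each) for 15 min, then purified P. pyralis enzyme at 10 nM added. Read-out: luminescence at 5 min.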

[4] = test system: Nanoluciferase (engineered Oplophorus gracilirostris luciferase); experiment: Primary Nanoluciferase (NLuc) qHTS assay for identification of artifact compounds. (AID 1845222);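 further: NLuc secreted into diluted conditioned medium of S16 cells; series mostly up to about 54 µM; 0% = DMSO and -100% = no enzyme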
Method in brief: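 S16 cell supernatant NLuc, 1:55; cpds qHTS; 15 min RT dark; Nano-Glo substrate 1:100, 5 min; luminescence; Hill fit of % inhibition.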

Chain of Phospholipid hydroperoxide glutathione peroxidase GPX4 (Homo sapiens) (P36969 whole entry, looked up): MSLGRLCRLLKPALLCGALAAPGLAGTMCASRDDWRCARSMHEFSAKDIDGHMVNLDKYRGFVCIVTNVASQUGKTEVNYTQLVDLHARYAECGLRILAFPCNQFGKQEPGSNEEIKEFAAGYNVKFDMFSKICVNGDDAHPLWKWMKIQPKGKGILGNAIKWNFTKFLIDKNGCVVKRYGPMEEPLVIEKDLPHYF
Chain of Glutathione peroxidase 1 (Homo sapiens) (P07203 whole entry, looked up): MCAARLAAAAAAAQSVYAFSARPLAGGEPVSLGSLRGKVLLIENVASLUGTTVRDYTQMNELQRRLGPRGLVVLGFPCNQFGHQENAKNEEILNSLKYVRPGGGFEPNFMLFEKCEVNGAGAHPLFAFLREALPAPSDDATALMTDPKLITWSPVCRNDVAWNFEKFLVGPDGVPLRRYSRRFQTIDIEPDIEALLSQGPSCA

COc1ccc(/C=C/C(=O)O[C@@H]2[C@@H](O[C@@H]3O[C@H](CO)[C@@H](O)[C@H](O)[C@H]3O)[C@@H](O)[C@H](O[C@H]3C4C=CO[C@@H](O[C@@H]5O[C@H](CO)[C@@H](O)[C@H](O)[C@H]5O)C4[C@@]4(CO)O[C@@H]34)O[C@H]2C)cc1 (stereo not given in full)
inactive: Potency [1] | Potency [2] | activity change, negative = inhibition [3] -3.03% [at 11.6 µM] | activity, negative = inhibition [4] 1.1% [at 11.6 µM]

C=C1Cc2c(Cl)cc3[nH]c4c5c3c2[C@@]2(O)[C@@H]1C[C@@H]2C(C)(C)O[C@H]5C1CC[C@@]2(O)[C@@]35O[C@@H]3[C@H]3OC(C)(C)[C@H]3O[C@H]5CC[C@]2(C)[C@@]41C (stereo not given in full)
inactive: Potency [1] | Potency [2] | Potency [3] | Potency [4]

Oc1ccc2c(-c3c(-c4ccccn4)nn4c3CCC4)ccnc2c1
inactive: Potency [1] | Potency [2] | Potency [3] | Potency [4]

C[C@]1(OC(=O)/C=C\c2ccc(O)cc2)C[C@@H](O)[C@]2(O)C=CO[C@@H](O[C@@H]3O[C@H](CO)[C@@H](O)[C@H](O)[C@H]3O)C12 (stereo not given in full)
inactive: Potency [1] | Potency [2] | Potency [3] | Potency [4]

C/C(=C\C1CCC(C)C2CCC3(C)OC123)C(=O)O (stereo not given)
inactive: Potency [1] | Potency [2] | Potency [3] | Potency [4]

C/C=C/C=C/C=C/C(=O)N(C)C(C(=O)NC(C)C(=O)N1CCCC1C(N)=O)C(C)C (stereo not given)
inactive: Potency [1] | Potency [2] | Potency [3] | Potency [4]

CC(C)(O)C1OC1C1=CC(=O)C2(C)OC2C1O (stereo not given)
inactive: Potency [1] | Potency [2] | Potency [3] | Potency [4]

COC1OC(O)C2(CCC3(O2)C(C)CC2OC(=O)C4(C)CCCC3(C)C24)C1O (stereo not given)
inactive: Potency [1] | Potency [2] | Potency [3] | Potency [4]

CCCCOc1nc(N)c2c(n1)N(Cc1cccc(CN3CCCC3)c1)CC(=O)N2
inactive: Potency [1] | Potency [2] | Potency [3] | Potency [4]

COc1cc(/C=C/C(=O)O[C@@H]2C[C@](O)(C(=O)O)C[C@@H](O)[C@H]2O)ccc1O
inactive: Potency [1] | Potency [2] | Potency [3] | Potency [4]

O=C(/C=C/c1ccccc1)O[C@@H]1[C@@H](CO)O[C@@](CO)(O[C@H]2O[C@H](CO)[C@@H](O)[C@H](O)[C@H]2O)[C@H]1O
inactive: Potency [1] | Potency [2] | Potency [3] | Potency [4]

C=C(C(=O)O)[C@H]1C[C@]2(C)C(=O)CC[C@]23O[C@H]1C[C@@H]3C
inactive: Potency [1] | Potency [2] | Potency [3] | Potency [4]

OC[C@@]1(O)CO[C@H](OC[C@H]2O[C@@H](OC(CCCCc3ccc(O)cc3)CCc3ccc(O)cc3)[C@H](O[C@H]3OC[C@](O)(CO)[C@H]3O)[C@@H](O)[C@@H]2O)[C@@H]1O (stereo not given in full)
inactive: Potency [1] | Potency [2] | Potency [3] | Potency [4]

COCC1OC(OC(C)(C)C2CCC3(C)C=C(C4CCC5C4(C)CC(O)C4OC(C(C)(C)O)CCC45C)CCC3O2)C(NC(C)=O)C(O)C1O (stereo not given)
inactive: Potency [1] | Potency [2] | Potency [3] | Potency [4]

CC1(C(=O)O)CCCC2(C)C3CCC4CC3(CCC12)CC4(O)CO (stereo not given)
inactive: Potency [1] | Potency [2] | Potency [3] | Potency [4]

OC[C@H]1O[C@@H](OCc2ccccc2)[C@H](O[C@@H]2OC[C@@H](O)[C@H](O)[C@H]2O)[C@@H](O)[C@@H]1O
inactive: Potency [1] | Potency [2] | Potency [3] | Potency [4]

COC(=O)C1(O)C(OC(C)=O)CCC2C3(CC(c4ccoc4)OC3=O)C(C)=CCC21C(=O)OC (stereo not given)
inactive: Potency [1] | Potency [2] | Potency [3] | Potency [4]

COc1cc(CO)ccc1O[C@@H]1O[C@H](CO)[C@@H](O)[C@H](O)[C@H]1O
inactive: Potency [1] | Potency [2] | Potency [3] | Potency [4]

COc1cc(Nc2nc3ccccc3nc2NS(=O)(=O)c2cccc(NC(=O)c3ccc(C)c(OC)c3)c2)cc(OC)c1
inactive: Potency [1] | Potency [2] | Potency [3] | Potency [4]

OC[C@H]1O[C@@H](OC[C@H]2O[C@@H](OCc3ccccc3)[C@H](O)[C@@H](O)[C@@H]2O)[C@H](O)[C@@H](O)[C@@H]1O
inactive: Potency [1] | Potency [2] | Potency [3] | Potency [4]

COC(=O)C1=COC(O[C@@H]2O[C@H](CO)[C@@H](O)[C@H](O)[C@H]2O)C2C(C)C(=O)CC12 (stereo not given in full)
inactive: Potency [1] | Potency [2] | Potency [3] | Potency [4]

COC1OC(OC)C(O)(CCC2(C)C(C)CCC3(C)C2CC(O)C(O)C32CO2)C1O (stereo not given)
inactive: Potency [1] | Potency [2] | Potency [3] | Potency [4]

CC(C)=CCC[C@@](C)(O)[C@H]1CC[C@]2(C)[C@@H]1[C@H](O)CC1[C@@]3(C)CC[C@H](O[C@@H]4O[C@H](CO)[C@@H](O)[C@H](O)[C@H]4O[C@@H]4O[C@H](CO)[C@@H](O)[C@H](O)[C@H]4O)C(C)(C)[C@@H]3CC[C@]12C (stereo not given in full)
inactive: Potency [1] | Potency [2] | Potency [3] | Potency [4]

CN1CCN(c2nc(-c3ccc(C(=O)NC4(C(=O)NCC#N)CCCCC4)cc3)cs2)CC1
inactive: Potency [1] | Potency [2] | Potency [3] | Potency [4]

O=C(O[C@@H]1O[C@H](CO)[C@@H](O)[C@H](O)[C@H]1O)c1ccccc1
inactive: Potency [1] | Potency [2] | Potency [3] | Potency [4]

C[C@]12CCC[C@](C)(C(=O)O)C1[C@@H](O)[C@@H](O)C13CC(CCC12)C(CO)(O[C@@H]1O[C@H](CO)[C@@H](O)[C@H](O)[C@H]1O)C3 (stereo not given in full)
inactive: Potency [1] | Potency [2] | Potency [3] | Potency [4]

CC1(C)C(=O)CCC2(C)C1C(O)C=C1COC(=O)C12O (stereo not given)
inactive: Potency [1] | Potency [2] | Potency [3] | Potency [4]

COc1cc(O)cc(O[C@@H]2O[C@H](CO)[C@@H](O[C@@H]3OC[C@](O)(CO)[C@H]3O)[C@H](O)[C@H]2O)c1OC
inactive: Potency [1] | Potency [2] | Potency [3] | Potency [4]

Cc1ccc(C)c(NC(=O)CNS(=O)(=O)c2ccc3[nH]c(=O)oc3c2)c1
inactive: Potency [1] | Potency [2] | Potency [3] | Potency [4]

Cc1ccc(Nc2nnc(-c3ccc([N+](=O)[O-])cc3)o2)cc1Cl
inactive: Potency [1] | Potency [2] | Potency [3] | Potency [4]

C/C1=C\CC[C@]2(C)O[C@H]2C(=O)c2c(C)coc2C1
inactive: Potency [1] | Potency [2] | Potency [3] | Potency [4]

CC/C=C\[C@H](O)[C@H](O)C1=C(C)C(=O)[C@]2(O1)C(=O)N[C@@](O)(C(=O)c1ccccc1)[C@@H]2O
inactive: Potency [1] | Potency [2] | Potency [3] | Potency [4]

O=[N+]([O-])c1cc(Cl)ccc1S(=O)(=O)N1CCN(Cc2ccccc2)CC1
inactive: Potency [1] | Potency [2] | Potency [3] | Potency [4]

COC(=O)[C@H](c1ccccc1Cl)N1CCC2SC(=O)C=C2C1 (stereo not given in full)
inactive: Potency [2] | Potency [3] | Potency [4]
active: Potency [1] 8.06 µM

CS(=O)(=O)c1ccccc1N1CCN(c2nc3c(c(=O)[nH]2)CSCC3)CC1
inactive: Potency [1] | Potency [2] | Potency [3] | Potency [4]

CC1(C(=O)O)CCCC2(C)C3CCC4CC3(CCC12)CC4C(=O)O (stereo not given)
inactive: Potency [1] | Potency [2] | Potency [3] | Potency [4]

COc1cc(O)c2c(c1)C1(OC2=O)C(C)=CC(=O)C1O (stereo not given)
inactive: Potency [1] | Potency [2] | Potency [3] | Potency [4]

COC(=O)C1=CO[C@@H](O[C@@H]2O[C@H](CO)[C@@H](O)[C@H](O)[C@H]2O)[C@H]2[C@@H]1[C@H](O)C[C@]2(C)O
inactive: Potency [1] | Potency [2] | Potency [3] | Potency [4]

O=C(O)c1ccc(NC(=O)[C@H](CC2CCCC2)n2cnc(C(F)(F)F)c2)nc1
inactive: Potency [1] | Potency [2] | Potency [3] | Potency [4]

Cc1c(C)c(NCC(=O)N(C)C2CCN(Cc3ccc(C(N)=O)cc3)CC2)c(C)c(C)c1N
inactive: Potency [1] | Potency [2] | Potency [3] | Potency [4]

CC1=CC(=O)C(=C(C)C)CC2C(C)(O)CCC12O (stereo not given)
inactive: Potency [1] | Potency [2] | Potency [3] | Potency [4]

CCCCNc1nc(N)c2[nH]c(=O)n(Cc3ccc(OCCN(C)C)nc3)c2n1
inactive: Potency [1] | Potency [2] | Potency [3] | Potency [4]

O=C(O)CC(CCc1ccccc1)OC1OC(CO)C(O)C(O)C1O (stereo not given)
inactive: Potency [1] | Potency [2] | Potency [3] | Potency [4]

CCC/C=C/C=C/C1CC(O)C(O)C(=O)C1CO (stereo not given)
inactive: Potency [1] | Potency [2] | Potency [3] | Potency [4]

C[C@]1(O)CC[C@@H]2C(C(=O)O)=CO[C@@H](O[C@@H]3O[C@H](CO)[C@@H](O)[C@H](O)[C@H]3O)[C@@H]21
inactive: Potency [1] | Potency [2] | Potency [3] | Potency [4]

OCC1=C[C@@H](O)[C@@H]2C=CO[C@@H](O[C@@H]3O[C@H](CO)[C@@H](O)[C@H](O)[C@H]3O)[C@H]12
inactive: Potency [1] | Potency [2] | Potency [3] | Potency [4]

CC1CCC2C(C(=O)O)=CC3(O)CC(C)(C)CC123 (stereo not given)
inactive: Potency [1] | Potency [2] | Potency [3] | Potency [4]

CC(=O)c1ccc(O[C@@H]2OC[C@@H](O)[C@H](O)[C@H]2O[C@]2(CO)O[C@H](CO)[C@@H](O)[C@@H]2O)c(O)c1
inactive: Potency [1] | Potency [2] | Potency [3] | Potency [4]

O=C(O[C@H]1[C@H](Oc2ccc(O)cc2CO)O[C@H](CO)[C@@H](O)[C@@H]1O)c1ccccc1
inactive: Potency [1] | Potency [2] | Potency [3] | Potency [4]

COc1c2c(c(C)c3c1C(=O)OC3)OC1(C)CC(O)C34OC(OC)(CCC3(C)C1C2)OC4(C)CO (stereo not given)
inactive: Potency [1] | Potency [2] | Potency [3] | Potency [4]

CC1CC=C2C1CC1(O)C(=O)CC2(C)C1(C)CO (stereo not given)
inactive: Potency [1] | Potency [2] | Potency [3] | Potency [4]

COC(=O)C1=COC(OC2OC(CO)C(O)C(O)C2O)C2C(C)C(OC(C)=O)C(OC(=O)c3ccccc3)C12 (stereo not given)
inactive: Potency [1] | Potency [2] | Potency [3] | Potency [4]

O=C(O)c1cccc(C(=O)CCC2OC(n3cnc4c(=O)[nH]cnc43)C(O)C2O)c1 (stereo not given)
inactive: Potency [1] | Potency [2] | Potency [3] | Potency [4]

N[C@@H](CC(=O)Nc1ccc(Oc2cc(F)c(F)cc2Br)cc1)C(=O)O
inactive: Potency [1] | Potency [2] | Potency [3] | Potency [4]

COC(=O)C1=CO[C@@H](O[C@@H]2O[C@H](CO)[C@@H](O)[C@H](O)[C@H]2O)[C@@H]2[C@@H](CO)[C@@H](O)C(O)[C@H]12 (stereo not given in full)
inactive: Potency [1] | Potency [2] | Potency [3] | Potency [4]
